# Values without a mark were called inactive.
# Legend:
# Experiment in all cases: log2 ratio of Biotin-Ahx-Ub-VS probe labelling (fragment/DMSO); higher = less target engagement (more negative = stronger competition), active = hit call of the paper (q ≤ 0.05, log2 ratio ≤ -1)
# Conditions in all cases: compound concentration: 200 uM; treatment time: 3 h
# USP19 = target: T1, USP19 (UniProt O94966)
# T1 sequence (whole entry): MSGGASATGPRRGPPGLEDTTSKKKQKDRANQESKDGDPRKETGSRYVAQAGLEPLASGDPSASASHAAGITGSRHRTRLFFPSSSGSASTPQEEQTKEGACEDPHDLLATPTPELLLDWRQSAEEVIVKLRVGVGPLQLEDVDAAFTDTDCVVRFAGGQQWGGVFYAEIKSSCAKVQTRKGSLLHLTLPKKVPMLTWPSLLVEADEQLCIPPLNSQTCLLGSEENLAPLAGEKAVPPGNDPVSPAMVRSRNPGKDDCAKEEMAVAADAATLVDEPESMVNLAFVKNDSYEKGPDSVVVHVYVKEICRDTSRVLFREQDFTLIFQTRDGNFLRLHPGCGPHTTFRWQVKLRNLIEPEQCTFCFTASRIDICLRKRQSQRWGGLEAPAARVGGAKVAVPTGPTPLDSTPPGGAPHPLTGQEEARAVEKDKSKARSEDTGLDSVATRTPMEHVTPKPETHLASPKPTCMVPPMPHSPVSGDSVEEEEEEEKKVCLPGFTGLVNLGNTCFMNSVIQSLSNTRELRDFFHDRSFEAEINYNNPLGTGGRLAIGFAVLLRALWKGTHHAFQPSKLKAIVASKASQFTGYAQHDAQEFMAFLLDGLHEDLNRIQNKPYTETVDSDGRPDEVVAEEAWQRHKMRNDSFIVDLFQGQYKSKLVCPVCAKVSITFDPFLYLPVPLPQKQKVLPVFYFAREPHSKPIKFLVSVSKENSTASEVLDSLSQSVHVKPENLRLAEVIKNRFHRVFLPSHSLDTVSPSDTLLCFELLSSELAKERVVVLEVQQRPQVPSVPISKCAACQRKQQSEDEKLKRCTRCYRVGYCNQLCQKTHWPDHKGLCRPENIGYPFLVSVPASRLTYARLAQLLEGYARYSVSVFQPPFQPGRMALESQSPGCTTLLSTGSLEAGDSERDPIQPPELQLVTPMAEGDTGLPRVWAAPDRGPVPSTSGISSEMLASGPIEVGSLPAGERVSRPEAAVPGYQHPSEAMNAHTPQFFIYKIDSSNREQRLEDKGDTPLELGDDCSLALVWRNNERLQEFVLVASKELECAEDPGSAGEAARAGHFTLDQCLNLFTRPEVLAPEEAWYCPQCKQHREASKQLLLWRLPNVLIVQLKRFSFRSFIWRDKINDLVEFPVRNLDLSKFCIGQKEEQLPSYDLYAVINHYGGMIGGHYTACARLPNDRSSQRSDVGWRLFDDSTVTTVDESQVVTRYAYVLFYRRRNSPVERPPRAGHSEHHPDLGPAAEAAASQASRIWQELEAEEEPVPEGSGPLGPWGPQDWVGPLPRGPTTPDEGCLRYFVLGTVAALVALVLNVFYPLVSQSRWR
# Summary of the method: (§1)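 The table lists average log2 ratios of fragment over vehicle, from an unpaired t-test on global-median-normalised Spectronaut label-free quantities. Proteins with ≥2 unique peptides were used. Samples were HEK293T lysate (495 µg) treated in triplicate with fragment at 200 µM or vehicle for 3 h, then with Biotin-Ahx-Ub-VS (0.5 µM final) for 1 h, with labelled DUBs NeutrAvidin-enriched and run by diaPASEF LC-MS/MS.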
# USP24 = USP24 (UniProt Q9UPU5)
# USP24, sequence (Q9UPU5 whole entry): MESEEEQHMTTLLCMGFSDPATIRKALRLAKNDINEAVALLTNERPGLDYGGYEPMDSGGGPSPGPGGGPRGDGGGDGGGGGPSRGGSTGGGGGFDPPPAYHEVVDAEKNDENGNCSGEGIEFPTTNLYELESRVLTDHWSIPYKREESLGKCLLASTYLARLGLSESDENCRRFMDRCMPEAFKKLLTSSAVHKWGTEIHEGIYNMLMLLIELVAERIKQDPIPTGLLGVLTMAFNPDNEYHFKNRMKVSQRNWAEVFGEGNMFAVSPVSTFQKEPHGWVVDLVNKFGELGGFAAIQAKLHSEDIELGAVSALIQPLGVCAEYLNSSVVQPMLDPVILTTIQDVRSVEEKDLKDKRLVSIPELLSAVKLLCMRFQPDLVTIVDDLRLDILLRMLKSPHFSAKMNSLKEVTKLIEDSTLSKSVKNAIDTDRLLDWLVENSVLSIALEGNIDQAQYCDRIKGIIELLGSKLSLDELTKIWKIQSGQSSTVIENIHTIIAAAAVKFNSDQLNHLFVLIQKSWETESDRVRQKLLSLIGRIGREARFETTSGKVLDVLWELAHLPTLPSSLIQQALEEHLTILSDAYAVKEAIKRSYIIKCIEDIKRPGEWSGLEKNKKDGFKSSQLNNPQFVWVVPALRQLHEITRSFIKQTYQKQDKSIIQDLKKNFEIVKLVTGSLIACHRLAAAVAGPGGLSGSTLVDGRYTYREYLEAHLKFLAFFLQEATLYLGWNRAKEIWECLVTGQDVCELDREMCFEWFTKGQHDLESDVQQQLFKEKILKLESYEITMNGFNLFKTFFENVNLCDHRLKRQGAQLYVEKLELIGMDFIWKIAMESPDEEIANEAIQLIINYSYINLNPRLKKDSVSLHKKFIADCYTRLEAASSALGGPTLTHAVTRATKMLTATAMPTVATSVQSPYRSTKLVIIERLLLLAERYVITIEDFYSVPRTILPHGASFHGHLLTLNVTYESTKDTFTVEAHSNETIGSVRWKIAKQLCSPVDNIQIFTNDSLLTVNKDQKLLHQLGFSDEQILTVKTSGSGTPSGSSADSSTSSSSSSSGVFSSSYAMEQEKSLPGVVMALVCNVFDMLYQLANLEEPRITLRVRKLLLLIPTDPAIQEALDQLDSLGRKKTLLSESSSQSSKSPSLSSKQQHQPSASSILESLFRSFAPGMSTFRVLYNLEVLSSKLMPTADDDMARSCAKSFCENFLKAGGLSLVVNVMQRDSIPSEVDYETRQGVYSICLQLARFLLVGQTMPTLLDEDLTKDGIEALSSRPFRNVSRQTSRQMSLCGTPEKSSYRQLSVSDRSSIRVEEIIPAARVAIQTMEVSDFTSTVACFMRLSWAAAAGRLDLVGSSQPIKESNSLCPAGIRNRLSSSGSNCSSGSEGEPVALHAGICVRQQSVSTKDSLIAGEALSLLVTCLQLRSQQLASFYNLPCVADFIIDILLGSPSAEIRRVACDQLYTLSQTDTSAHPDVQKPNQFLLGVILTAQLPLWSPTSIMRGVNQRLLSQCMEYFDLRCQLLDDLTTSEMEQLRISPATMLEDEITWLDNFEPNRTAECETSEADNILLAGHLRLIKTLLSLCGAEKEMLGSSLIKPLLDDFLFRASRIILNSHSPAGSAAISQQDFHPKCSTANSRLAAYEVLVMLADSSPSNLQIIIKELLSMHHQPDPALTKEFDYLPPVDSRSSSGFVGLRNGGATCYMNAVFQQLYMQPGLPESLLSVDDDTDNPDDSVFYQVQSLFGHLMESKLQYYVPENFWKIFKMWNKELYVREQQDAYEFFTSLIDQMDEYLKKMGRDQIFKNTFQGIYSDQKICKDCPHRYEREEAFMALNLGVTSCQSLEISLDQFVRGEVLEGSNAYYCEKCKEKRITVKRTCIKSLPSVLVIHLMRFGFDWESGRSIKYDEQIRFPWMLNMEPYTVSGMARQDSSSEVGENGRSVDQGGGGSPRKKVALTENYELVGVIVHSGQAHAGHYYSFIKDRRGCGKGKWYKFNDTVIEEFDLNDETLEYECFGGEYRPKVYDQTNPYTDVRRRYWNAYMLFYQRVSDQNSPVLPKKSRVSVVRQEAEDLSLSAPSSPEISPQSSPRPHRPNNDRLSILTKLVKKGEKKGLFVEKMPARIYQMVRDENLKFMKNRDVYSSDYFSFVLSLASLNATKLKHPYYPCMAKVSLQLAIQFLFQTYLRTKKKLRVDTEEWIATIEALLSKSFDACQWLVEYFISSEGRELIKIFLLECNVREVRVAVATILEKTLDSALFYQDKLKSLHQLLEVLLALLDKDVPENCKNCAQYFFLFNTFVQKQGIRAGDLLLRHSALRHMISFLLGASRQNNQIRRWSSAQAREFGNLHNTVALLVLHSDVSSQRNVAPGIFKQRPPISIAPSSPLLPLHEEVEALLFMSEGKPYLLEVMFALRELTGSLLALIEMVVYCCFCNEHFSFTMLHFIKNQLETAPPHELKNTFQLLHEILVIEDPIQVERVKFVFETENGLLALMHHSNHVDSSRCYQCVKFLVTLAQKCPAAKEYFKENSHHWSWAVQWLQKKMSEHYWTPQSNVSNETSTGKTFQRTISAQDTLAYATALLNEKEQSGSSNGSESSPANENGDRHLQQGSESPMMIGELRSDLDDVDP
# Summary of the method: as §1
# USP25 = target: T2, USP25 (UniProt Q9UHP3)
# T2 sequence (whole entry): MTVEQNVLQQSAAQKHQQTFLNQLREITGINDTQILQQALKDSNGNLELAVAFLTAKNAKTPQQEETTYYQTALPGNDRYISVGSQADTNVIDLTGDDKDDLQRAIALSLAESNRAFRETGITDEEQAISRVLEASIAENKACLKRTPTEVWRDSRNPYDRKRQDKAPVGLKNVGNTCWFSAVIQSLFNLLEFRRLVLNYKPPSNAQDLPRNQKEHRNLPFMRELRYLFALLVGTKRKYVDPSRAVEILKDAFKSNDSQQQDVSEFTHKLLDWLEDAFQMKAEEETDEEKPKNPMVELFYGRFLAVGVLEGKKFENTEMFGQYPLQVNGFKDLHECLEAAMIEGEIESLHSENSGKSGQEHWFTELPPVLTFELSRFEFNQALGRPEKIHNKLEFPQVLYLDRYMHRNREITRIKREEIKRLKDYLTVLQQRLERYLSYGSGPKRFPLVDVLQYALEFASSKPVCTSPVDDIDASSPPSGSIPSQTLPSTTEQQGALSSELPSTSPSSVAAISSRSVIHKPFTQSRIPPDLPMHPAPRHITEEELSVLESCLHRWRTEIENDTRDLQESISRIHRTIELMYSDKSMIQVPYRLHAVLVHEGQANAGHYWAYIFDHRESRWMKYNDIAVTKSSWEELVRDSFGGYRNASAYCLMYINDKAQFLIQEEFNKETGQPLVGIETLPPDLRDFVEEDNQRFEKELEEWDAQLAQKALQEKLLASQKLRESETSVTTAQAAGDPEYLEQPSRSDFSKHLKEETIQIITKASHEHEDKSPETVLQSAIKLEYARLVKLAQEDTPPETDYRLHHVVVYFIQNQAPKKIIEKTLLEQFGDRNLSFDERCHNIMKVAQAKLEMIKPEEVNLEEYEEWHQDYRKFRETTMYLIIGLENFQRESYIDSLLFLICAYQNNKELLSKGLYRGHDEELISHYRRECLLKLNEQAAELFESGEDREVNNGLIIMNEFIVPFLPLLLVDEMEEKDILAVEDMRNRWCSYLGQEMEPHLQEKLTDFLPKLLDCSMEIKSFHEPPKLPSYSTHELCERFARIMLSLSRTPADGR
# Summary of the method: as §1
# USP28 = target: T3, USP28 (UniProt Q96RU2)
# T3 sequence (whole entry): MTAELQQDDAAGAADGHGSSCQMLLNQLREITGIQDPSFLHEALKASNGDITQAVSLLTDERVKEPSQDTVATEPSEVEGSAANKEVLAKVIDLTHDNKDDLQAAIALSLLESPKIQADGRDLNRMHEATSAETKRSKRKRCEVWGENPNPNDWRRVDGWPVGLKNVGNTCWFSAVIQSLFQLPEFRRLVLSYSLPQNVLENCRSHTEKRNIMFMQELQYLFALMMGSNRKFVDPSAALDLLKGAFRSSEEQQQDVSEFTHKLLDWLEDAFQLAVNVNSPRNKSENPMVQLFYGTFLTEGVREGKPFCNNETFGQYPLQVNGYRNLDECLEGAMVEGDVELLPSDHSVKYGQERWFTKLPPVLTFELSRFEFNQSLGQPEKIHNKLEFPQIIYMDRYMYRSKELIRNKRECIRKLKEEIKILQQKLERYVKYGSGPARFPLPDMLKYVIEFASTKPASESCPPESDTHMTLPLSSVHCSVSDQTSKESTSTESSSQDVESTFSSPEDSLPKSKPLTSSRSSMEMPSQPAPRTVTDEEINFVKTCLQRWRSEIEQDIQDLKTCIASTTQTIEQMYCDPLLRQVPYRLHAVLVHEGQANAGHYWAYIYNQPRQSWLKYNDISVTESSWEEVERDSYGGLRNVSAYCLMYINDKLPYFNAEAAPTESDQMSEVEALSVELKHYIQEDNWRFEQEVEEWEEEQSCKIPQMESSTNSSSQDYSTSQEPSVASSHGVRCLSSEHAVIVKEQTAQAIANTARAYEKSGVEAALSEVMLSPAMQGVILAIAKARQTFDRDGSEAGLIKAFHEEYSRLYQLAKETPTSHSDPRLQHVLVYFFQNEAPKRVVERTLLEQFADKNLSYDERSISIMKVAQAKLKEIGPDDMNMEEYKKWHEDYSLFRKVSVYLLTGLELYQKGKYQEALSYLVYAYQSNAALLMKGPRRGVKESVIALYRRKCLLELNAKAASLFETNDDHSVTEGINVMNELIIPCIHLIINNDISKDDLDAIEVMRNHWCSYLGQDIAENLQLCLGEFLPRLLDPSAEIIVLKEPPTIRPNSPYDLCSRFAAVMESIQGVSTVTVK
# Summary of the method: as §1
smiles,measurement,setting,value
O=C(CCl)N1CCc2sccc2C1,log2 ratio of Biotin-Ahx-Ub-VS probe labelling,USP19,-1.19 (active)
same,log2 ratio of Biotin-Ahx-Ub-VS probe labelling,USP24,-1.31 (active)
same,log2 ratio of Biotin-Ahx-Ub-VS probe labelling,USP25,-1.13 (active)
same,log2 ratio of Biotin-Ahx-Ub-VS probe labelling,USP28,-0.791
